The record followed here is PubChem BioAssay AID540333 (Southern Research Specialized Biocontainment Screening …, 2011).

Each structure is given as a SMILES string. In all, about 10,000 compounds went through this assay and about 320 (3.2%) were called active. The sample as a whole holds a higher share of actives than the screen did. Values without a mark were called inactive. Rule as the data show it: active = CPE inhibition mostly above about 9.1% (no sharp cut-off); inactive = mostly below about 7.2%.

This experiment can be described thus: Dengue virus cytopathic effect inhibitors, cell-based, CPE readout, HTS (AID 540333). As to conditions: Dengue virus CPE inhibition in host cells, at 20 µM; hits give high values.
On to `CCOCCCNC(=O)/C(C#N)=C/c1ccc(-c2ccc(S(=O)(=O)N3CCOCC3)cc2)o1`, for which the CPE inhibition is 0.33%.

Turning to `CC(C)(C)NC(=O)C(c1c[nH]c2ccccc12)N(C(=O)Cn1nnc(-c2ccc(Cl)cc2)n1)c1ccccc1F` (stereo not drawn), the CPE inhibition was 17.2% (active).

As to `Cc1ccc(CCc2nnc(SCC(=O)Nc3ccccc3Cl)n2-c2ccccc2)o1`, the CPE inhibition is 0.905%.

Take `COC(=O)c1ccc(CNC(=O)COC(=O)C23CC4CC(CC(C4)C2)C3)cc1`: the CPE inhibition entry is “inactive”.

With `O=C1CC(N(Cc2cccs2)C(=O)Nc2ccccc2)C(=O)N1c1ccc(Cl)cc1` (stereo not drawn), the CPE inhibition is 0.225%.

In the case of `Cc1ccc(S(=O)(=O)N2CCN(C(C(=O)Nc3ccc(F)cc3)c3ccccc3)CC2)cc1` (stereo not drawn), the CPE inhibition was 1.1%.

Take `Cc1cc(C)cc(NC(=O)C(NCC2CCCO2)c2ccccc2)c1` (stereo not drawn): the CPE inhibition entry is “inactive”.

Consider `C=CCNC(=S)N/N=C/c1ccc(N(CC)Cc2ccccc2)cc1`, for which the CPE inhibition is 28.3% (active).

`O=C(N/N=C/c1ccc(Sc2nc3ccccc3[nH]2)o1)c1ccncc1`: the CPE inhibition was 1.17%.

As to `Cc1ccc(-c2csc(NC(=S)NC(=O)c3cc4ccccc4o3)n2)cc1`, the CPE inhibition is 1.54%.

For the compound `N/C(=N\OC(=O)Cc1ccccc1[N+](=O)[O-])c1ccncc1`, the CPE inhibition was 0.175%.

With `CC(=O)c1ccc(N2Cc3ccccc3/C2=N\C(=O)Nc2ccccc2)cc1`, the CPE inhibition was 1.88%.

On to `O=S(=O)(c1ccc(-c2csc(Nc3ccc(F)cc3)n2)cc1)N1CCCC1`, for which the CPE inhibition is 2.46%.

On to `Cc1ccc(NC(=O)c2cc3c(s2)CCCC3)cc1S(=O)(=O)Nc1ccccc1Cl`, for which the CPE inhibition was 1.93%.

For `Cc1ccccc1-n1c(C)nnc1SCC(=O)NC1CCCc2ccccc21` (stereo not drawn), the CPE inhibition is 0.065%.

Take `COc1ccc(NC(=O)CCC2CCCCC2)cc1S(=O)(=O)N1CCCCC1`: the CPE inhibition was 11.6% (active).

`CCN1C(=O)[C@H]2[C@@H](c3ccc(-c4ccc(Cl)c(Cl)c4)cc3)N3CCCC[C@@]3(C(=O)OC)[C@H]2C1=O`: the CPE inhibition was 15.9% (active).

Consider `O=C(Nc1ccccc1)c1ccc(NCCc2ccccc2)c([N+](=O)[O-])c1`, for which the CPE inhibition is 13.8% (active).

On to `CCN(CC)S(=O)(=O)c1ccc(C)c(NC(=S)NNC(=O)C2CC2)c1`, for which the CPE inhibition was 0.73%.

Turning to `CC(C)NC(=O)/C(C#N)=C/c1cccc(NC(=O)c2ccccc2Cl)c1`, the CPE inhibition was 3.16%.

Consider `CC(NC(=S)N1CCOCC1)c1ccccc1` (stereo not drawn), for which the CPE inhibition entry was “inactive”.

Take `COc1ccc(N2CCN(CC(=O)Nc3sccc3C#N)CC2)cc1`: the CPE inhibition result is “inactive”.

Take `CCOC(=O)c1c(NC(NC(C)=O)C(Cl)(Cl)Cl)sc2c1CCCC2` (stereo not drawn): the CPE inhibition is 13% (active).

On to `COc1cccc(SCc2noc(C(=O)NCCN(C)C)c2C(=O)NCCN(C)C)c1`, for which the CPE inhibition is 0.54%.

As to `S=c1[nH]nc(COc2ccccc2)n1/N=C/c1cccs1`, the CPE inhibition entry is “inactive”.

For `CCOC(=O)[C@H]1[C@H]2COc3ccc(Cl)cc3[C@@H]2N2C(=O)c3cc(C)ccc3NC(=O)[C@@]12C`, the CPE inhibition was 12.9% (active).

For `COc1ccc([C@@H]2[C@@H]3C(=O)N(C(C)(C)C)C(=O)[C@@H]3[C@]3(C)C(=O)N(c4ccc(C)cc4)C(=O)N23)cc1`, the CPE inhibition result was “inactive”.

Consider `CSCCC(NC(=O)c1ccc(Cl)cc1)C(=O)OCC(=O)Nc1cc(Cl)ccc1C` (stereo not drawn), for which the CPE inhibition is 0.1%.
